Bioassay records as filed in PubChem BioAssay.
Rows were chosen to be rich in hits. Some 12% of all compounds tested hit in one or more screens of this group.
Sfp inh: blocks B. subtilis Sfp PPTase activity; Potency, µM, most hits filed as inhibitors; AID 1490; 3.5% of 310,000 active; Biochemical Sfp PPTase activity, qHTS;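 note: the enzyme is Sfp with the accession as filed and its product quenches rhodamine fluorescence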
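Fluorescence-quenching assay: 15 nM Sfp-PPTase preincubated 15 min at room temperature with compound, then 5 uM rhodamine-CoA and 12.5 uM BHQ-2-labelled YbbR peptide added. Fluorescence (ex 525/em 598 nm) read at start and after 30 min; difference gives rate.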
BAZ2B block: inhibitors of human BAZ2B bromodomain. Potency, µM (titrated, usually from 114 µM), actives largely listed as inhibitors. 4.4% of 360,000 active. Q9UIF8. AlphaScreen BAZ2B-H3K14Ac peptide displacement; note: nearly all actives have a fitted effect of over 60% in size
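Inhibition is scored as reduced AlphaScreen emission. The BAZ2B/b-H3(5-23)K14Ac complex (50 nM each) in PBS pH 7.4, 0.01% Tween-20 meets compound (up to 110 uM) for 30 min at RT before bead addition.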
JMJD2A Tudor: inhibitors of human JMJD2A Tudor domain | AlphaScreen JMJD2A-Tudor / H3K4me3 peptide binding | Potency, µM (top dose mostly 114 µM), hits mostly inhibitors | 4.4% of 390,000 active | AID 504339; note: nearly all actives have a fitted effect of over 50% in size
G9a block: blocks human histone lysine methyltransferase G9a; G9a H3K9 monomethylation, AlphaScreen, 2 h; Potency, µM (titrated, usually from 102 µM), hits mostly inhibitors; 8.8% of 350,000 active; AID 504332; note: nearly all actives have a fitted effect of over 75% in size
Target sequence (Q96KQ7 913-1193 limits assumed): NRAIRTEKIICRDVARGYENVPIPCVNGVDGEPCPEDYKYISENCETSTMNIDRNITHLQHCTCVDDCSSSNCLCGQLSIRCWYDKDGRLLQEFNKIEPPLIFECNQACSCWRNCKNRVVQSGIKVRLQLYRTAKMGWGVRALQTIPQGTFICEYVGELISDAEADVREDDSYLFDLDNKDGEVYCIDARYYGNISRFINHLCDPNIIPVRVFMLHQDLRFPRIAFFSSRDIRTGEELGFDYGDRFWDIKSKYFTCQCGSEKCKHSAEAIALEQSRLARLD
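Enzyme 20 nM + cpd, 15 min RT; add b-H3K9 pep 500 nM / SAM 20 uM; 2 h RT; anti-H3K9me1 Ab 0.5 ug/mL + SA donor / anti-rabbit acceptor beads 20 ug/mL each, 10 min; AlphaScreen read.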
HP1b binding inh: blocks HP1-beta chromodomain binding to methylated histone tails; 0.56% of 390,000 active; P83916; Potency, µM (series often up to 114 µM), hits mostly inhibitors; AID 540317; AlphaScreen HP1-beta / biotin-H3K9me3 peptide binding; note: nearly all actives have a fitted effect of over 70% in size
Target sequence (P83916 whole entry, looked up): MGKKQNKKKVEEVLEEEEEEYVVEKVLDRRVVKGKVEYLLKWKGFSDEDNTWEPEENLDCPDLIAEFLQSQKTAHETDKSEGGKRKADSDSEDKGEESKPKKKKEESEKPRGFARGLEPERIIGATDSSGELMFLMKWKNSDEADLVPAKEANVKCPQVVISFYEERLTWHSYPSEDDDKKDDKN
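AlphaScreen: HP1-beta (50 nM) preformed 30 min with biotin-H3(1-18)K9me3 peptide (50 nM) in PBS pH 7.4, 0.01% Tween-20. Compound added for 30 min at RT, then streptavidin donor/nickel chelate acceptor beads (10 ug/mL) for 30 min.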
PLK1 PBD block: PLK1 (human) polo-box domain binding inhibition | 2.8% of 360,000 active | Potency, µM, usual class: inhibitors | P53350 | Plk1 PBD binding of FITC phosphopeptide, fluorescence polarization; note: series mostly up to about 57 µM; nearly all actives have a fitted effect of over 65% in size
TbPYK confirm: confirmation of Trypanosoma brucei pyruvate kinase inhibitors | recombinant TbPYK, Kinase-Glo ATP luminescence | shares compounds with PLK1 PBD block | Potency, µM (highest dose often 76.9 µM), usual class: inhibitors | 67% of 890 active; note: nearly all actives have a fitted effect of over 70% in size
TbPYK orthogonal: TbPYK inhibition, orthogonal confirmation. 62% of 890 active. shares compounds with PLK1 PBD block. recombinant TbPYK, ADP-Glo luminescence, 60 min. Potency, µM (doses to about 76.9 µM), hits mostly inhibitors; note: nearly all actives have a fitted effect of over 75% in size
Hits are given with their value; . = inactive; ? = inconclusive; / = no result given; [ ] = another dose, or the depositor's remark. Calls come from the whole dose curve; as a rule, active = well fitted curve in the direction sought with a large enough effect; inconclusive = small, poorly fitted or top-dose-only effect, or another doubt; inactive = no such curve, though single readings can be large; an effect the other way counts as inactive or inconclusive.

SMILES | Sfp inh | BAZ2B block | JMJD2A Tudor | G9a block | HP1b binding inh | PLK1 PBD block | TbPYK confirm | TbPYK orthogonal
O=c1n(Cc2cc3c(cc2Cl)OCO3)c(=O)n2n1CC[C@H]1/C(=N\OCc3ccccc3)[C@H]3O[C@@H]3[C@@H](O)[C@@H]12 | . | / | / | / | / | / | / | /
COc1ccc(OC)c(-n2c(=S)[nH]c3c(sc(=S)n3-c3ccccc3)c2=O)c1 | . | . | ? | . | . | . | 15.8µM | 15.8µM
CCOC(=O)N1CCN(S(=O)(=O)c2ccc(C(=O)NNc3nc4c(C)cccc4s3)cc2)CC1 | ? | ? | ? | 35.5µM | . | . | ? | ?
COc1ccc(S(=O)(=O)N2CCC(n3c(C(F)(F)F)nc4cccnc43)CC2)cc1OC | / | . | . | . | . | / | / | /
COc1ccc(Cc2c(-c3ccco3)nc3ccc(Br)cn23)c(C)c1 | / | / | / | / | / | 23.8µM | ? | ?
O=c1cc(NCc2ccccc2)[nH]c(=O)[nH]1 | / | / | . | / | . | . | ? | ?
O=C(c1ccccc1)c1ccc2nc(-c3ccco3)c(-c3ccco3)nc2c1 | 7.08µM | 14.1µM | 12.6µM | 3.16µM | 15.8µM | 7.52µM | ? | ?
O=C(CSc1ncnc2ccccc12)NCc1ccco1 | . | . | ? | . | . | . | / | /
O=c1[nH]c(=O)n(C2CC(O)C(CO)O2)cc1Br (stereo unspecified) | / | / | 79.4µM | / | . | . | 12.6µM | 28.2µM
CC(=O)c1ccc2c(c1)C1C=CCC1C(c1ccc(S(=O)(=O)N3CCOCC3)cc1)N2 (stereo unspecified) | . | ? | . | ? | . | . | / | /
COc1ccc(-c2[nH]n(-c3ccc([N+](=O)[O-])cc3)c(=O)c2C=NCc2ccccc2)cc1 | . | . | . | . | . | . | / | /
Cc1nc(Nc2nc3ccccc3o2)nc(C)c1C | . | . | ? | . | . | 29.9µM | . | .
CCOC(=O)N/N=C/c1ccc(Oc2ccccc2)cc1 | . | . | . | . | . | . | / | /
O=c1nccc(N/N=C/c2ccccc2O)[nH]1 | . | 50µM | ? | . | . | ? | ? | .
C[C@H]1CCC/C=C/[C@@H]2C[C@H](O)C[C@H]2[C@H](O)[C@H](S(=O)c2ccc(O)cc2)CC(=O)O1 (stereo partly specified) | / | / | 40µM | / | ? | 11µM | 18µM | 13µM
Cc1ccc(-n2nnnc2C(Cl)(Cl)c2nnnn2-c2ccc(C)cc2)cc1 | 3.16µM | ? | . | ? | ? | 1.06µM | 1.58µM | 2.24µM
C=CCOC(=O)C(C(C)=O)C(NC(=O)OC)c1ccc2ccccc2c1 (stereo unspecified) | . | / | / | / | / | / | / | /
CCC(C)c1ccc(OCCn2cc(/C=N/NC(=O)CSc3nnc(C)s3)c3ccccc32)cc1 (stereo unspecified) | . | . | . | ? | . | . | / | /
O=C(CCc1nnc2n(Cc3ccccc3Cl)c(=O)c3ccccc3n12)Nc1ccccc1 | / | . | . | . | . | / | / | /
COc1ccc(-c2ccc(CCC(=O)O)n2Cc2ccco2)cc1 | ? | ? | . | / | . | . | / | /
CCN(CC)CCN(C(=O)c1ccc2ncsc2c1)c1nc2cc3c(cc2s1)OCO3 | 35.5µM | 39.8µM | 50.1µM | / | . | . | 15.8µM | 15.8µM
CNC(=O)C1CCC(Cn2c(=O)c3sccc3n(CC(=O)Nc3ccc(C)cc3C)c2=O)CC1 (stereo unspecified) | / | . | . | . | . | / | / | /
CC(=O)Cc1nsc(Nc2cccc(C)c2)n1 | . | . | . | . | . | . | / | /
O=C1C(c2cc(=O)c3ccccc3[nH]2)=C(O)c2ccccc21 | . | . | ? | . | . | . | 2.82µM | 7.08µM
O=C(c1ccc(CS(=O)c2ccccc2Cl)o1)N1CCN(c2ccccc2F)CC1 (stereo unspecified) | / | . | . | . | . | / | / | /
SMILES | Sfp inh | BAZ2B block | JMJD2A Tudor | G9a block | HP1b binding inh | PLK1 PBD block | TbPYK confirm | TbPYK orthogonal
Cc1cc(C)c2c(c1)-c1c(ssc1=S)C(C)(C)N2C(=O)CSc1nncn1C | 50µM | 50µM | ? | 5µM | ? | . | 14µM | 16µM
CC(C(=O)NN)n1nnc(N2CCOCC2)n1 (stereo unspecified) | . | . | . | / | . | . | / | /
O=C1C=CC(=O)N1c1cccc(-c2ccccc2)c1 | 1.78µM | . | 50.1µM | 1µM | 31.6µM | 2.67µM | 3.98µM | 7.94µM
COc1ccc(CN2CCCCCC2)cc1OC | / | / | ? | / | . | . | / | /
O=c1[nH]c2sc3c(c2c2nncn12)CCCC3 | . | . | . | . | . | . | ? | 35.5µM
O=C(O)c1ccc(CSc2nnc(-c3cccnc3)n2-c2ccc(Br)cc2)cc1 | . | . | ? | .[12.7 µM] | . | . | 2.51µM | 3.55µM
Cc1cccc(NC2=C(NC(=O)c3ccccc3)C(=O)c3ccccc3C2=O)c1 | 20µM | 28µM | 25µM | 3.2µM | 50µM | ? | 14µM | 11µM
CC[n+]1c(C)sc2c3ccsc3ccc21 | 1.41µM | / | 56.2µM | 1.58µM | ? | . | 0.282µM | 0.794µM
Cc1ccc(C(=S)N2CCN(Cc3ccccc3)CC2)cc1 | 11µM | ? | . | ? | . | 8.4µM | 8.9µM | 13µM
COc1ccc2nc(Nc3sc4c(c3C(N)=O)CCCC4)sc2c1 | 45µM | ? | ? | 3.2µM | 22µM | ? | 6.3µM | 7.9µM
Cc1ccc(NC(=O)c2c(C)nc3ccccn23)cc1C | . | . | . | . | . | . | / | /
COc1cc(/C=C/c2sc3ccccc3[n+]2CCCS(=O)(=O)[O-])ccc1O | 6.3µM | 45µM | . | 11µM | 32µM | . | 16µM | .
COc1ccc(S(=O)(=O)N(C(C)=O)c2ccc3oc(=O)sc3c2)cc1 | 10µM | . | ? | 7.1µM | . | . | ? | 16µM
Cc1ccc(C(=O)Nc2cccnc2)cc1[N+](=O)[O-] | . | . | . | ? | . | ? | / | /
CCc1cccc(NC(=O)CSC2=NS(=O)(=O)c3ccccc32)c1 | 14µM | . | . | 8.9µM | . | 11µM | 18µM | 18µM
O=C(Cn1cc(S(=O)(=O)Cc2ccc([N+](=O)[O-])cc2)c2ccccc21)N1CCOCC1 | 40µM | . | . | 8.9µM | . | . | 16µM | 25µM
Cc1ccc2c(c1)S/C(=C/c1ccc[n+](CCO)c1)N2C | . | . | ? | ? | . | . | / | /
CCN(CC)C(=O)CN1C(=O)C2(OCC(C)(C)CO2)c2ccccc21 | / | . | . | .[12.7 µM] | . | . | / | /
Cc1ccc(/C=C/C(=O)Nc2cccc3ncccc23)o1 | 20µM | . | ? | ? | . | ? | ? | ?
Cc1nc(SCc2ccc(O)c([N+](=O)[O-])c2)c([N+](=O)[O-])[nH]1 | 18µM | ? | 22µM | / | ? | . | ? | 13µM
Cn1nnc2cc(NC(=O)N3CCN(c4ccccn4)CC3)ccc21 | . | ? | . | .[12.7 µM] | . | . | / | /
CCCCC(=O)Nc1ccc(S(=O)(=O)N2CCCCC2c2cccnc2)cc1 (stereo unspecified) | . | . | . | . | . | . | / | /
CN1CCOc2cc(S(=O)(=O)N3CCN(c4nc(-c5cccs5)nc5ccccc45)CC3)ccc21 | / | / | . | / | . | / | / | /
COc1cc(OC)c(NC(=O)C(NS(=O)(=O)c2cccc3nsnc23)c2ccccc2)cc1Cl (stereo unspecified) | / | / | ? | ? | . | / | / | /
O=C(/C=C\Nc1ccc(Cl)cn1)c1ccc(Br)cc1 | . | . | . | . | . | . | / | /
